Measurements taken from PubChem BioAssay.

Assay: DUSP6 inhibitors restoring Erk phosphorylation by chemical complementation, primary imaging in DUSP6-transfected HeLa (AID 609)
Details: HeLa MKP-3 transfected, phospho-Erk imaging KS statistic; measured here: cell density z-score; at 10 µM

Compound | z-score
Nc1ncc(P(=S)(N2CCOCC2)N2CCOCC2)s1 | -0.00628
CCCCc1nc(N2CCNCC2)c(C#N)c2c1CSC(C)(C)C2 | 0.415
COc1ccc(C(=O)CC2C(=O)N(C)C(=O)N(C)C2=O)cc1 | 0.66
CCc1nc(N2CCNCC2)c(C#N)c2c1CSC(C)(C)C2 | -1.09
CCCN(CC#CCO)CCC | 0.317
OC1(c2ccc(F)cc2)CCNC1 (stereo unspecified) | -0.692
COc1ccccc1-n1c(O)c(C=NCCCn2ccnc2)c(=O)[nH]c1=O | -0.173
COc1ccc(C2SCC(=O)Nc3c2c(=O)[nH]n3C2CCCCC2)cc1 (stereo unspecified) | 0.845
CCCCNC(=O)Nc1ccc(C(O)(C(=O)OCC)C(F)(F)F)cc1 (stereo unspecified) | -0.832
CCOC(=O)c1cc(C)n(CCc2cnc[nH]2)c1C | -1.19
CC1CN=C(Nc2ccc(N(C)C)cc2)S1 (stereo unspecified) | -0.332
NCC1(c2ccc3c(c2)OCCO3)CCCC1 | -0.692
CCOC(=O)C1=C(C)OC(N)=C(C(=O)OCC)[C@@]12C(=O)N(CC(N)=O)c1ccccc12 | -0.479
COC(=O)C(O)(c1ccc(NC(=O)c2ccco2)c(OC)c1)C(F)(F)F (stereo unspecified) | -0.555
C=CCOC(=O)C1=C(C)OC(N)=C(C#N)[C@@]12C(=O)N(CC(N)=O)c1ccccc12 | 0.623
C=CCOC(=O)C1=C(C)OC(N)=C(C#N)C12C(=O)N(CN1CCOCC1)c1ccccc12 (stereo unspecified) | -0.108
O=C(CN1CCN(CCO)CC1)Nc1ccc(Cl)cc1C(=O)c1ccccc1 | 0.92

Compound | z-score
Cc1c(N=Cc2c(O)n(Cc3ccco3)c(=O)[nH]c2=O)c(=O)n(-c2ccccc2)n1C | 0.39
CN(C)CCOC(=O)c1cn(Cc2ccccc2)c2ccccc12 | 1.72
COc1ccc2c(c1OC)C(=O)OC2c1c(O)n(C2CCCCC2)c(=O)[nH]c1=O (stereo unspecified) | 0.755
Cn1c(O)c(C=NCCCNC2CCCCC2)c(=O)n(C)c1=O | 0.261
COc1ccc(C2SCC(=O)Nc3c2c(=O)[nH]n3C2CCCCCC2)cc1 (stereo unspecified) | 1.06
CNC(=O)N(C)c1nnc(C(C)(C)C)s1 | -3.07
CCCC12CN3CN(C1)CC(CCC)(C3)C2O (stereo unspecified) | 0.514
Nc1c(C(=O)NCc2ccco2)c2nc3ccccc3nc2n1CCN1CCCCC1 | -0.477
OC(c1ccc(F)cc1)C(c1ccccc1)N1CCOCC1 (stereo unspecified) | -0.0994
COC(=O)C(c1ccccc1)N1CCCCCC1 (stereo unspecified) | -0.512
CCn1c(O)c(C(=O)CC2NCCc3ccccc32)c(=O)n(CC)c1=S (stereo unspecified) | -1.06
Nc1c(C(=O)NCc2ccco2)c2nc3ccccc3nc2n1Cc1ccc(F)cc1 | 0.15
CCCCNC(=O)Nc1ccc(C(O)(C(=O)OC)C(F)(F)F)cc1 (stereo unspecified) | 0.744
CC1(C)NCCN2C(=O)CSC21 (stereo unspecified) | 0.771
CC1(c2ccccc2)NCCN2C(=O)CSC21 (stereo unspecified) | 1.05
CN1CCc2c(c(N3CCCCC3)nc3n[nH]c(N)c23)C1 | 1.06

Same assay, conditions: HeLa MKP-3 transfected, phospho-Erk imaging KS statistic; measured here: nuclear c-Myc green intensity z-score; at 10 µM

Compound | z-score
Nc1ncc(P(=S)(N2CCOCC2)N2CCOCC2)s1 | -0.183
CCCCc1nc(N2CCNCC2)c(C#N)c2c1CSC(C)(C)C2 | -0.261
COc1ccc(C(=O)CC2C(=O)N(C)C(=O)N(C)C2=O)cc1 | 0.621
CCc1nc(N2CCNCC2)c(C#N)c2c1CSC(C)(C)C2 | -0.257
CCCN(CC#CCO)CCC | 1.4
OC1(c2ccc(F)cc2)CCNC1 (stereo unspecified) | -1.09
COc1ccccc1-n1c(O)c(C=NCCCn2ccnc2)c(=O)[nH]c1=O | -0.884
COc1ccc(C2SCC(=O)Nc3c2c(=O)[nH]n3C2CCCCC2)cc1 (stereo unspecified) | -1.45
CCCCNC(=O)Nc1ccc(C(O)(C(=O)OCC)C(F)(F)F)cc1 (stereo unspecified) | -1.24
CCOC(=O)c1cc(C)n(CCc2cnc[nH]2)c1C | -0.0641
CC1CN=C(Nc2ccc(N(C)C)cc2)S1 (stereo unspecified) | 0.426
NCC1(c2ccc3c(c2)OCCO3)CCCC1 | -0.463
CCOC(=O)C1=C(C)OC(N)=C(C(=O)OCC)[C@@]12C(=O)N(CC(N)=O)c1ccccc12 | -0.527
COC(=O)C(O)(c1ccc(NC(=O)c2ccco2)c(OC)c1)C(F)(F)F (stereo unspecified) | 0.637
C=CCOC(=O)C1=C(C)OC(N)=C(C#N)[C@@]12C(=O)N(CC(N)=O)c1ccccc12 | -0.273
C=CCOC(=O)C1=C(C)OC(N)=C(C#N)C12C(=O)N(CN1CCOCC1)c1ccccc12 (stereo unspecified) | 0.314
O=C(CN1CCN(CCO)CC1)Nc1ccc(Cl)cc1C(=O)c1ccccc1 | -0.897

Compound | z-score
Cc1c(N=Cc2c(O)n(Cc3ccco3)c(=O)[nH]c2=O)c(=O)n(-c2ccccc2)n1C | 0.06
CN(C)CCOC(=O)c1cn(Cc2ccccc2)c2ccccc12 | -0.185
COc1ccc2c(c1OC)C(=O)OC2c1c(O)n(C2CCCCC2)c(=O)[nH]c1=O (stereo unspecified) | 0.301
Cn1c(O)c(C=NCCCNC2CCCCC2)c(=O)n(C)c1=O | -0.315
COc1ccc(C2SCC(=O)Nc3c2c(=O)[nH]n3C2CCCCCC2)cc1 (stereo unspecified) | 0.0384
CNC(=O)N(C)c1nnc(C(C)(C)C)s1 | 0.0042
CCCC12CN3CN(C1)CC(CCC)(C3)C2O (stereo unspecified) | 1.99
Nc1c(C(=O)NCc2ccco2)c2nc3ccccc3nc2n1CCN1CCCCC1 | 2.3
OC(c1ccc(F)cc1)C(c1ccccc1)N1CCOCC1 (stereo unspecified) | 1.62
COC(=O)C(c1ccccc1)N1CCCCCC1 (stereo unspecified) | 1.36
CCn1c(O)c(C(=O)CC2NCCc3ccccc32)c(=O)n(CC)c1=S (stereo unspecified) | -1.07
Nc1c(C(=O)NCc2ccco2)c2nc3ccccc3nc2n1Cc1ccc(F)cc1 | 1.06
CCCCNC(=O)Nc1ccc(C(O)(C(=O)OC)C(F)(F)F)cc1 (stereo unspecified) | -1.2
CC1(C)NCCN2C(=O)CSC21 (stereo unspecified) | 0.411
CC1(c2ccccc2)NCCN2C(=O)CSC21 (stereo unspecified) | -0.953
CN1CCc2c(c(N3CCCCC3)nc3n[nH]c(N)c23)C1 | -1.56
